Source: PubChem BioAssay (NCATS)
Records with an inconclusive call do not appear. Entries that show only a call come without a potency. Activity calls are given as the source filed them. Calls come from the whole dose curve; as a rule, active = well fitted activation curve with a large enough effect; inconclusive = small, poorly fitted or top-dose-only effect; inactive = flat fitted curve, though single readings scatter.

assay: Primary redox qHTS assay for identification of artifact compounds. (AID 1845223); details: Amplex Red/HRP redox cycling with DTT, fluorescence; series mostly up to 53.8 µM
How it was run: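 Amplex Red (25 uM) and HRP (250 mU/mL) in HBSS, with compounds for 15 min, then 250 uM DTT for 30 min, room temperature, dark. Fluorescence 525/598 nm read; normalized to DMSO and 10 uM DA3003; Hill fit.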

SMILES | Potency
O=C(O)c1cc(C(F)(F)F)ccc1N1CC[C@H](OCc2ccccn2)C1 | inactive
Nc1c(-c2ccccc2)nc(Cl)c2c(O)n[nH]c(=O)c12 | inactive
CC(CNS(=O)(=O)C(C)C)c1ccc(-c2ccc(C#N)cc2)cc1 (stereo unspecified) | inactive
CC1=C2C(=O)C=C(CO)C2[C@H]2OC(=O)[C@H](C)[C@@H]2[C@@H](OC(=O)Cc2ccc(O)cc2)C1 (stereo partly specified) | inactive
O=C(C[C@@H]1C(C(=O)O)=CO[C@@H](O[C@@H]2O[C@H](CO)[C@@H](O)[C@H](O)[C@H]2O)/C1=C\CO)OCCc1ccc(O)cc1 | inactive
O=C(CC1CC(c2ccc(F)cc2F)=NO1)N1CCOCC1 (stereo unspecified) | inactive
CC1=C2C3OC(=O)C(C)C3(O)CCC2(C)CCC1 (stereo unspecified) | inactive
O=C(C1OC1/C=C/c1ccc2c(c1)OCO2)N1CCCCC1 (stereo unspecified) | inactive
CC(C)=CCC/C(C)=C/CO[C@@H]1O[C@H](CO[C@@H]2OC[C@](O)(CO)[C@H]2O)[C@@H](O)[C@H](O)[C@H]1O | inactive
CC(C)N(CCCNC(=O)Nc1ccc(C(C)(C)C)cc1)C[C@H]1O[C@@H](n2ccc3c(N)ncnc32)[C@H](O)[C@@H]1O | inactive
O=C(O)C[C@H]1CCC(=O)[C@@H]1C/C=C\CCO | inactive
